Results filed as inconclusive are left out. A number with no mark means an inactive call. Calls come from the whole dose curve; as a rule, active = well fitted inhibition curve with a large enough effect; inconclusive = small, poorly fitted or top-dose-only effect; inactive = no such curve, though single readings can be large or run the other way.
These compounds were tested against Rap guanine nucleotide exchange factor 3 (Homo sapiens) (UniProt O95398) (assay: Counterscreen qHTS for antagonist of cAMP-regulated guanine nucleotide exchange factor 3 (EPAC1) (AID 1645888; note: % of control where 0% means no effect)). Settings: Rap1B-BODIPY-GDP nucleotide exchange, fluorescence; series mostly up to 154 µM; activity change, negative = inhibition: at the top concentration.
Rap guanine nucleotide exchange factor 3 (Homo sapiens), sequence (O95398 whole entry, looked up): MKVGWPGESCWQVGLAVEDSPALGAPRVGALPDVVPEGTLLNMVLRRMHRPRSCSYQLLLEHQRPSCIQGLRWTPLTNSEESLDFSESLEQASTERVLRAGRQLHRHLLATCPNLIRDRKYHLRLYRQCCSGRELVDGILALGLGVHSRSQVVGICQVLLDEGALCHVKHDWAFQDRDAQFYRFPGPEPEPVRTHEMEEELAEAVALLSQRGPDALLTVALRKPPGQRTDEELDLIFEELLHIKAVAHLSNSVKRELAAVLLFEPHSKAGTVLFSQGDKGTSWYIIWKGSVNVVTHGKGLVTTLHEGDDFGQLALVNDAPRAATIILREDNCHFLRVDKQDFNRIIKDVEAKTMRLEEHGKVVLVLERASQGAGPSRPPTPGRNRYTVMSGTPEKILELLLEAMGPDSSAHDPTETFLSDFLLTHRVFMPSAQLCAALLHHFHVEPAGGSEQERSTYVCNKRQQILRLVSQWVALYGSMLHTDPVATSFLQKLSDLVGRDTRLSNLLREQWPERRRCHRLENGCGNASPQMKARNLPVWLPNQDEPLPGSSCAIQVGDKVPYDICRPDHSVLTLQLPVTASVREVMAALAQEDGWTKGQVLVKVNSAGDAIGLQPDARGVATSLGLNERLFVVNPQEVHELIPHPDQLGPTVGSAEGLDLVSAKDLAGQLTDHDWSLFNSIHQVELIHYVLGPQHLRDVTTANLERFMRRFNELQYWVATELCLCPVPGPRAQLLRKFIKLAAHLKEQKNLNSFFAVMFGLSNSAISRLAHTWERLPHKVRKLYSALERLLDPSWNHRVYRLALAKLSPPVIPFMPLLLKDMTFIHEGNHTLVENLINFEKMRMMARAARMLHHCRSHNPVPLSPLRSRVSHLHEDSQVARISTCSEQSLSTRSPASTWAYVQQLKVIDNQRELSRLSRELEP
How it was run: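 Measured: fluorescence of BODIPY-GDP bound to Rap1B, which falls as exchange proceeds. Conditions include 50 uM competing GDP, 5 and 30 min reads, and a later cAMP challenge for antagonist detection.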

Question: With `Cc1cccc(-c2nc3nc(C)cc(NCc4ccccc4Cl)n3n2)c1` as the compound, how does the “activity change, negative = inhibition” value read?
Answer: Its value is -8.69%.

Question: For `Nc1c(C(=O)C2CC2)sc2nc(-c3cccs3)cc(C(F)(F)F)c12`, which “activity change, negative = inhibition” value is on record?
Answer: The value was 64.8%.

Question: How did the “activity change, negative = inhibition” value turn out when `COc1ccc(Cl)cc1NC(=O)CN(C)C(C)C(=O)NC(=O)NC1CCCCC1` (stereo not given) was run?
Answer: Its value is 8.33%.

Question: For `COC(=O)c1c(C)c2c(C)cc3ccccn3c-2c1C(=O)OC`, which activity change, negative = inhibition is on record?
Answer: The activity change, negative = inhibition was 9.53% [at 30.8 µM].

Question: How did the “activity change, negative = inhibition” value turn out when `CCOc1ccc(CCN2C(=O)C(=O)N([C@@H](CC(C)C)CN3CCC[C@@H]3CN3C(=O)C(=O)NC[C@@H]3Cc3ccccc3)C[C@@H]2CC(C)C)cc1` was run?
Answer: Its value is -7.51%.

Question: For `CCOC(=O)N1CCc2c(sc3c2c(=O)n(-c2ccc(F)cc2)c(=O)n3CC(=O)c2ccc(Cl)cc2)C1`, which “activity change, negative = inhibition” value is on record?
Answer: The value was 24.8%.

Question: Which activity change, negative = inhibition does the source give for `CCOC(=O)/C(C#N)=C/c1ccc(N2CCN(Cc3ccccc3)CC2)cc1` here?
Answer: Its activity change, negative = inhibition is 16.8% [at 30.8 µM].

Question: With `CCN(CC)c1ccc2cc(C(N)=O)c(=N)oc2c1` as the compound, how does the activity change, negative = inhibition read?
Answer: The activity change, negative = inhibition was -1.22% [at 30.8 µM].

Question: For `COc1ccc(N=Cc2c(O)ccc3ccccc23)cc1`, which activity change, negative = inhibition is on record?
Answer: Its activity change, negative = inhibition is 17.7% [at 30.8 µM].

Question: How did the activity change, negative = inhibition turn out when `CCOC(=O)C1=C(C)N=c2s/c(=C\c3cccn3C)c(=O)n2C1c1cccc(OC)c1OC` (stereo not given) was run?
Answer: The activity change, negative = inhibition was -4.43% [at 30.8 µM].

Question: Which “activity change, negative = inhibition” value does the source give for `C=CCN1C(=O)c2cccc3c(N4CCCCC4)ccc(c23)C1=O` here?
Answer: The value was 68.6%.

Question: `O=C(NN=Cc1c(O)ccc2ccccc12)c1ccncc1` was tested. Which activity change, negative = inhibition did it give?
Answer: The activity change, negative = inhibition was 4.58% [at 30.8 µM].

Question: `COC(=O)CC(NC(=S)NC(=O)c1ccccc1)c1ccc(Br)cc1` (stereo not given) was tested. Which “activity change, negative = inhibition” value did it give?
Answer: The value was 5.12%.

Question: `N=C1SC(c2ccccc2)C(=O)N1c1ncc(Cc2ccccc2Cl)s1` (stereo not given) was tested. Which “activity change, negative = inhibition” value did it give?
Answer: The value was 11.6%.

Question: With `O=C(O)c1ccccc1NS(=O)(=O)c1ccc(NN=Cc2cccc(Cl)c2)c([N+](=O)[O-])c1` as the compound, how does the “activity change, negative = inhibition” value read?
Answer: Its value is 27.4%.

Question: With `O=C(NCc1ccco1)c1ccc(Cn2c(=S)[nH]c3ccccc3c2=O)cc1` as the compound, how does the “activity change, negative = inhibition” value read?
Answer: The value was 11.4%.

Question: `O=C(COc1cccc(OC(F)F)c1)Nc1ccc(SC(F)F)cc1` was tested. Which activity change, negative = inhibition did it give?
Answer: Its activity change, negative = inhibition is 8.28% [at 30.8 µM].

Question: With `O=C1CCC2CN3CCc4c([nH]c5ccccc45)C3CC2C1` (stereo not given) as the compound, how does the activity change, negative = inhibition read?
Answer: The activity change, negative = inhibition was 2.15% [at 30.8 µM].

Question: How did the activity change, negative = inhibition turn out when `Cc1ccc(S(=O)(=O)C2(C(=O)Nc3ccc(Br)cc3)CC2)cc1` was run?
Answer: The activity change, negative = inhibition was -6.73% [at 30.8 µM].

Question: Which activity change, negative = inhibition does the source give for `CCc1ccc(NC(=O)/C(C#N)=C/c2cc3ccc(C)cc3nc2N2CCOCC2)cc1` here?
Answer: Its activity change, negative = inhibition is -18.1% [at 30.8 µM].

Question: Which “activity change, negative = inhibition” value does the source give for `COC(=O)c1cc2sc(Cl)cc2n1Cc1cc(C)ccc1C` here?
Answer: Its value is 42%.

Question: Which “activity change, negative = inhibition” value does the source give for `CN1CCS/C1=C\C=C1/SC(=S)N(CC(=O)O)C1=O` here?
Answer: The value was 104%.

Question: For `Cc1cccc(-n2c(N)c(-c3nc4ccccc4n3C)c3nc4ccccc4nc32)c1`, which activity change, negative = inhibition is on record?
Answer: Its activity change, negative = inhibition is -16.7% [at 30.8 µM].

Question: How did the “activity change, negative = inhibition” value turn out when `COC(=O)c1ccccc1C(=O)c1cccc2ccccc12` was run?
Answer: Its value is 23%.

Question: How did the activity change, negative = inhibition turn out when `CC(OC(=O)/C(C#N)=C/c1ccc(N(C)C)cc1)C(=O)N(C)Cc1ccccc1` (stereo not given) was run?
Answer: The activity change, negative = inhibition was -0.358% [at 30.8 µM].

From PubChem BioAssay (NCATS)
